Reference: PubChem BioAssay (NCI)
This is part of a sample that, as a whole, favours compounds with a hit. Of some 83,000 tested, about 20% had one in any assay.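 Single-concentration screen, 48 h exposure, 96-well plates. Endpoint: percent growth. Below 10 = active.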 Unmarked numbers belong to inactive results. Calls of active or inactive are those of the source.

Test system: HL-60(TB) leukemia
Experiment: NCI-60 one-dose screen, 48 h (100 = growth as untreated, 0 = no growth, -100 = all killed)
Settings: 10 µM unless noted

Structure (SMILES) | growth
COc1cc(-c2ccc3ncnc(N4CCc5ccc(Cl)cc54)c3c2)cnc1Cl | -8.13% (active)
NCCCCn1c(SCCc2c[nH]c3ccccc23)nnc1-c1ccc2ccccc2n1 | -64.6% (active)
CCCS(=O)(=O)N1CCCC(C(=O)Nc2nc3ccc(NC(=O)c4ccc(F)c(OC)c4F)cc3s2)C1 (stereo not drawn) | 27.3%
Cn1cc(-c2cc(N)n3nc(-c4c[nH]c5ccc(F)cc45)cc3n2)c2cc(Br)cnc21 | 33.2%
CCCCCCCCCc1ccc(C(=O)Nc2cc(C)ccc2C(=O)OC)cc1 | 97.1%
CCOC(=O)C1=C(N)N(c2ccccc2)C2=C(C(=O)CC(C)(C)C2)C1c1ccc(Cl)cc1 (stereo not drawn) | 6.03% (active)
CC1(C)CC[C@]2(C(=O)O)CC[C@]3(C)C(=CCC4[C@@]5(C)C[C@@H](O)[C@@H]6OC(c7ccco7)OC[C@@]6(C)C5CC[C@]43C)C2C1 (stereo partly drawn) | 13.5%
C#CCOc1cc(N(CC)CC)ccc1C(C(=O)NC(C)(C)C)N(C(=O)C1CCc2cc(F)ccc2O1)c1ccc(F)c(Cl)c1 (stereo not drawn) | 27.2%
O=C(c1ccc(O)cc1)C1[C@H](c2ccc(Cl)cc2)[C@@H](c2ccccc2)NC12C(=O)Nc1ccc(Br)cc12 (stereo partly drawn) | -33.9% (active)
O=C(Cn1c(-c2ccccc2)nc2ccccc21)N=Nc1c(O)[nH]c2ccc(Br)cc12 | 42.4%
CCOC(=O)COc1c(OC)c(OC)cc2oc(-c3cccc(C(=O)Nc4ccc(Cl)cc4)c3)cc(=O)c12 | 97.6%
CC1(C)CC[C@]2(C(=O)O)CC[C@]3(C)C(=CCC4[C@@]5(C)C[C@@H](O)[C@@H]6OC(c7ccccc7Br)OC[C@@]6(C)C5CC[C@]43C)C2C1 (stereo partly drawn) | 4.07% (active)
Cc1cc(C(F)(F)F)ccc1C(=O)Nc1sc2c(c1C#N)CCC(=O)C2 | -14.5% (active)
N/C(=N\c1nc2ccccc2s1)NC(=O)Nc1ccccc1[N+](=O)[O-] | -11.1% (active)
Nc1nc(-c2ccccc2)c(N=Nc2ccc([N+](=O)[O-])cc2Cl)s1 | 98.1%
COc1ccc(-c2ccc(/C=N/NC(=O)c3[nH]c4ccc(Br)cc4c3-c3ccccc3)o2)cc1 | 6.17% (active)
CC[C@]12C=CCN3CC[C@@]4(c5ccc(OC)cc5N(C)[C@H]4[C@@](O)(C(=O)OC)[C@@H]1OC(=O)CCCC[P+](c1ccc(F)cc1)(c1ccc(F)cc1)c1ccc(F)cc1)[C@@H]32 | -32.2% (active)

Structure (SMILES) | growth
CN(C)CCCNC(=S)Nc1ccc(/C=C/c2ccc(Cl)cc2)cc1 | -22.4% (active)
COc1ccc2[nH]c(O)c(N=Nc3nc(-c4ccc(C#N)cc4)cs3)c2c1 | 84.4%
O=C1NC(=NC23CC4CC(CC(C4)C2)C3)N/C1=C\c1ccc2ncccc2n1 | -19.1% (active)
CCN1C(=O)N(CC)C2NNC(Sc3c(C(=O)O)c4ccccc4n(C4CCCC4)c3=O)=NC21 (stereo not drawn) | -9.96% (active)
COc1ccc2[nH]cc(-c3cc4nc(-c5cn(C)c6ncccc56)cc(N)n4n3)c2c1 | -35.4% (active)
COc1ccc(-c2ccc(SCC(=O)Nc3ccc(C#N)cc3)nn2)cc1 | 95.8%
COc1ccc(N=Nc2c(N)nn3c(-c4ccc5c(c4)C=S=C5)ccnc23)cc1 | 37.7%
COc1ccc(/C=C2\C(=O)Nc3ccc(Cl)cc32)cc1OCc1ccccn1 | 64.7%
COc1ccc2nc(Cl)c(-c3cc(-c4ccccc4)nc(=O)[nH]3)cc2c1 | 3.35% (active)
O=c1nc(-c2ccccc2)cc(-c2cc3ccccc3nc2Cl)[nH]1 | -34.7% (active)
CC1(C)CC[C@]2(C(=O)Nc3ccc(F)cc3)CC[C@]3(C)C(=CCC4[C@@]5(C)C[C@@H](O)[C@H](O)[C@@](C)(CO)C5CC[C@]43C)C2C1 (stereo partly drawn) | -11.7% (active)
CCCCSc1nc(NCCc2c[nH]c3ccccc23)c(C#N)c(-c2ccccc2)n1 | 45.8%
O=C(Nc1ccc(Br)cc1)Nc1ccc(-c2ccc3c(c2)NC(=O)/C3=C\c2ccc[nH]2)cc1 | 33.4%
Cc1ccc(C(=O)Nc2cccc(C(=O)NC(=S)Nc3ccc(S(N)(=O)=O)cc3)c2)cc1 | 84.7%
Cc1ccccc1[C@H]1C(C(=O)c2ccc(Cl)cc2)C2(N[C@@H]1c1ccccc1)C(=O)Nc1ccc(Br)cc12 (stereo partly drawn) | -1.57% (active)
Cc1ccc(/C(CSc2nnc(-c3c[nH]c4ccccc34)n2-c2ccccc2)=N/O)cc1 | -13.8% (active)
